Source: PubChem BioAssay (EPA / NIEHS)
Activity calls are given as the source filed them. Rule for the calls: active = hit-call score of the fitted dose curve at least 0.9, where 1 is the maximum; inactive = score below 0.9.

Each compound was assayed on Monocyte Chemoattractant Protein-1 (MCP1), CCL2 (gene 6347) (assay: BSK_3C_MCP1: BioMAP Diversity Plus: 3C Assay for Monocyte Chemoattractant Protein-1 (MCP1) Biomarker Activity (AID 2283017)). Settings: primary human endothelial cells (HUVEC); actives raise or lower the signal.
Method: BSK_3C is a cell-based, multiplexed-readout assay that uses umbilical vein endothelium, a human vascular primary cell, with measurements taken at 24 hours after chemical dosing in a 96-well plate.BSK_3C_MCP1 is an assay component measured in the BSK_3C assay. It measures MCP-1 antibody related to regulation of gene expression using ELISA technology.Data from the assay component BSK_3C_MCP1 was analyzed into 1 assay endpoint. This assay endpoint, BSK_3C_MCP1, was analyzed with bidirectional fitting relative to DMSO as the negative control and baseline of activity. Using a type of binding reporter, gain or loss-of-signal activity can be used to understand changes in the signaling as they relate to the gene CCL2. Furthermore, this assay endpoint can be referred to as a primary readout, because this assay has produced multiple assay endpoints where this one serves a signaling function. To generalize the intended target to other relatable targets, this assay endpoint is annotated to the cytokine intended target family, where the subfamily is chemotactic factor.
The levels of cell surface (or secreted, indicated by the prefix "s") biomarker endpoints were measured by ELISA. Overt cytotoxicity to cells in confluent adherent cultures (all systems other than the BT system) was assessed by measuring total protein levels using sulforhodamine B (SRB) staining in parallel cultures at the time of biomarker measurements, indicated as SRB endpoints. For proliferation assays for adherent cell types, individual cell types are cultured at sub-confluence and relative cell numbers quantified by SRB staining at time points optimized for each system (48 h: 3C and CASM3C systems; 72 h: BT and HDF3CGF systems; 96 h: SAg system). SRB was performed by staining cells with 0.1% SRB after fixation with 10% TCA and reading wells at 560 nm.Viability and proliferation of PBMC (T cells) was quantified by Alamar Blue reduction for the SAg and BT systems. For PBMC viability (referred to as PBMC Cytotoxicity within the assay endpoint names), cells were plated (75,000/well in a 96-well plate) and then chemical samples added for 1 h before addition of activators, SEB and TSST-1 (20 ng/mL final concentration each). Cells were incubated for 90 h. Then, Alamar Blue (20 uL/well) (Invitrogen, Cat DAL1100) was added for 6 h, and the plates were read with a fluorescence microplate reader at 546/580 nm (excitation/emission). For PBMC proliferation, cells were plated and activated as above but incubated for only 16 h prior to addition of Alamar Blue. Plates were read after 6 h.
For `COC(=O)NC(=S)Nc1ccccc1NC(=S)NC(=O)OC`, the outcome was “inactive”. `CC1(C)C(C=C(Cl)Cl)C1C(=O)OC(C#N)c1cccc(Oc2ccccc2)c1` (stereo not given) was tested, and the outcome was “inactive”. For `CC(C)Nc1nc(Cl)nc(NC(C)C)n1`, the outcome was “inactive”. With `CNC(=O)N(C)c1nnc(C(C)(C)C)s1` the outcome was “inactive”. With `Clc1nc(Cl)nc(Nc2ccccc2Cl)n1` the outcome was “inactive”. `COP(=S)(OC)SCn1nnc2ccccc2c1=O` was tested, and the outcome was “inactive”. In the case of `CSC(=O)c1c(C(F)F)nc(C(F)(F)F)c(C(=O)SC)c1CC(C)C`, the AC50 is reported as 31.2 µM (active). For `CC(C)N1C(=O)c2ccccc2NS1(=O)=O`, the outcome was “inactive”. For `O=c1n(Cl)c(=O)n(Cl)c(=O)n1Cl`, the outcome was “inactive”. With `O=C(O)c1c(Cl)ccc2cc(Cl)cnc12` the outcome was “inactive”. `CCOC(=O)C(C)OC(=O)c1cc(Oc2ccc(C(F)(F)F)cc2Cl)ccc1[N+](=O)[O-]` (stereo not given) was tested, and the AC50 was 10.6 µM (active). `CCCN(CC)CC1COC2(CCC(C(C)(C)C)CC2)O1` (stereo not given) was tested, and the outcome was “inactive”. `COP(=S)(OC)Oc1ccc([N+](=O)[O-])c(C)c1` was tested, and the AC50 was 30.8 µM (active). For `COc1cc(OC)nc(NC(=O)NS(=O)(=O)c2ncccc2OCC(F)(F)F)n1`, the outcome was “inactive”. `CCCCC(C#N)(Cn1cncn1)c1ccc(Cl)cc1` (stereo not given) was tested, and the outcome was “inactive”. With `CCNC(=O)NC(=O)C(C#N)=NOC` the outcome was “inactive”. With `Nc1c(Cl)c(F)nc(OCC(=O)O)c1Cl` the outcome was “inactive”. For `CC(C)N1C(=O)N(c2ccccc2)CSC1=NC(C)(C)C`, the AC50 was 31.3 µM (active). For `Nc1cnn(-c2ccccc2)c(=O)c1Cl`, the outcome was “inactive”. In the case of `COC(=O)c1c(C(F)F)nc(C(F)(F)F)c(C2=NCCS2)c1CC(C)C`, the outcome is reported as “inactive”. `CC(C)C1(C)N=C(c2ncccc2C(=O)O)NC1=O` (stereo not given) was tested, and the outcome was “inactive”. In the case of `CO/N=C(/C1=NOCCO1)c1ccccc1Oc1ncnc(Oc2ccccc2Cl)c1F`, the AC50 is reported as 20.1 µM (active). With `CN/C(=N\[N+](=O)[O-])NCc1cnc(Cl)s1` the outcome was “inactive”. `C=C(C)CN(CC)c1c([N+](=O)[O-])cc(C(F)(F)F)cc1[N+](=O)[O-]` was tested, and the outcome was “inactive”. With `Cc1cc(C)nc(Nc2ccccc2)n1` the outcome was “inactive”. With `COP(=O)(OC)O/C(C)=C/C(=O)N(C)C` the outcome was “inactive”. In the case of `CCN(CC)c1nc(C)cc(OP(=S)(OC)OC)n1`, the outcome is reported as “inactive”. For `C=CCOC(=O)C(C)(C)OC(=O)c1cc(-n2c(=O)cc(C(F)(F)F)n(C)c2=O)ccc1Cl`, the outcome was “inactive”. For `O=P(O)(O)CCCl`, the outcome was “inactive”. With `CCCC(=NOCC)C1=C(O)CC(CC(C)SCC)CC1=O` (stereo not given) the outcome was “inactive”. For `Cn1c(-c2ccccc2)cc(-c2ccccc2)[n+]1C`, the AC50 was 5.41 µM (active). For `COCC(=O)N(c1c(C)cccc1C)C(C)C(=O)OC` (stereo not given), the outcome was “inactive”. In the case of `CNC(=O)Oc1cccc2ccccc12`, the outcome is reported as “inactive”. With `N#CN=C1SCCN1Cc1ccc(Cl)nc1` the outcome was “inactive”. In the case of `CS(=O)(=O)c1cc(C(F)(F)F)ccc1C(=O)c1cnoc1C1CC1`, the outcome is reported as “inactive”. `COc1ccc(-c2ccccc2)cc1NNC(=O)OC(C)C` was tested, and the outcome was “inactive”. With `CCN(CC)C(=O)C(C)Oc1cccc2ccccc12` (stereo not given) the outcome was “inactive”. With `COCc1cnc(C2=NC(C)(C(C)C)C(=O)N2)c(C(=O)O)c1` (stereo not given) the outcome was “inactive”. For `CC(C)(C)C(=O)C(Oc1ccc(Cl)cc1)n1cncn1` (stereo not given), the outcome was “inactive”. `OC(c1ccc(Cl)cc1)(c1ccc(Cl)cc1)C(Cl)(Cl)Cl` was tested, and the AC50 was 29.3 µM (active).
